aSyn rescue: qHTS of alpha-syn Inhibitors; Yeast expressing alpha-synuclein, growth rescue, BacTiter-Glo, 24 h; Potency, µM (highest dose often 46.1 µM), for inactives: at the highest dose growth rescue (activation), hits mostly activators; hit rate 0.14% among 370,000; AID 652106, 2013; also: % of control where 0% means no effect; nearly all actives have a fitted effect of over 65% in size
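Screening used galactose-induced yeast with toxic alpha-synuclein levels, exposed to compound for 24 hr at 30 deg C. Cell growth, read with BacTiter-Glo luminescence, gave the measured signal.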
TDP-43 yeast inh: qHTS of TDP-43 Inhibitors | TDP-43 expressing yeast growth rescue, BacTiter-Glo, 24 h | Potency, µM (doses to about 46.1 µM), for the others: at the top dose growth rescue (activation), hits mostly activators | hit rate 1.8% among 410,000 | AID 652104, 2013; also: % of control where 0% means no effect; nearly all actives have a fitted effect of over 50% in size
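Cell-based yeast growth screen: TDP-43 expression induced in galactose, inoculum OD600=0.02 after raffinose pregrowth to mid-log. Read-out BacTiter-Glo luminescence at 24 hr, 30 deg C; inhibition of toxicity seen as signal increase.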
FUS yeast rescue: qHTS for Suppressors of FUS Proteinopathy: Primary screen using FUS-linked yeast assay; hit rate 0.24% among 390,000; S. cerevisiae FUS-expressing, growth rescue, OD600, 24 h; AID 1347120, 2019; Potency, µM (series often up to 76.6 µM), most hits filed as activators;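 also: plate controls were DMSO vehicle for no effect and reference control for full effect; nearly all actives have a fitted effect of over 55% in size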
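Steps: raffinose overnight preculture; dilution to OD 0.005 in 2% galactose minimal medium; compound addition (concentration series); 24hr at 30C, 99% humidity; absorbance read at 600 nm.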
Abeta rescue: qHTS for compounds that reverse cellular toxicity of Amyloid beta (A-beta) peptide in yeast: Primary Screen | yeast expressing A-beta42, growth rescue, OD600, 48 h; response scale: 0% DMSO, 100% iron-clioquinol control | Potency, µM (highest dose often 46.1 µM), most hits filed as activators | hit rate 0.063% among 410,000 | AID 1347071, 2019; also: nearly all actives have a fitted effect of over 55% in size
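Yeast growth medium received pinned compounds, then yeast cells expressing toxic A-beta were added; plates incubated at 30 C for 48 hr. Growth read as absorbance at 600 nm, normalized to DMSO and equimolar FeCl3 plus clioquinol controls.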
The depositor's hits bear a star; [ ] = another dose, or the depositor's remark. Shown are actives, neighbours in structure and some others; about 2.1% of the full set was active somewhere. Calls follow the shape of the dose curve; as a rule, active = well fitted curve in the direction sought with a large enough effect; inconclusive = small, poorly fitted or top-dose-only effect, or another doubt; inactive = no such curve, though single readings can be large; an effect the other way counts as inactive or inconclusive. Potency is read from the fitted curve at half-maximal effect.

How did Cc1cccc(C(=O)N2CCc3cc(CNS(=O)(=O)c4ccc(F)c(Cl)c4)ccc32)c1 do in these assays?
TDP-43 yeast inh: 2%; FUS yeast rescue: inactive; Abeta rescue: inactive

What do the screens show for `O=C(NCc1ccc(F)c(F)c1)c1cccc2c(-c3cccnc3)coc12`?
aSyn rescue: 5%; TDP-43 yeast inh: 13µM*; FUS yeast rescue: inactive; Abeta rescue: inactive

How did COc1ccc(C(=O)N2CC(=O)Nc3ccc(C)cc3C2c2ccc(F)cc2)c(OC)c1 (stereo not drawn) do in these assays?
TDP-43 yeast inh: 11%; FUS yeast rescue: inactive; Abeta rescue: inactive

How did COc1ccccc1NCCC(=O)OCC(=O)Nc1cc([N+](=O)[O-])ccc1F do in these assays?
aSyn rescue: 20%; TDP-43 yeast inh: 26%; Abeta rescue: inactive

What do the screens show for `NC(=O)C1CCN(C2=C(Cl)C(=O)c3ccccc3C2=O)CC1`?
aSyn rescue: -4%; TDP-43 yeast inh: 13µM*; FUS yeast rescue: inactive; Abeta rescue: inactive

What do the screens show for `COc1cc(NC(=O)c2csc(-c3ccncc3)n2)cc(C(=O)Nc2cccc(C(F)(F)F)c2)c1`?
aSyn rescue: 1%; TDP-43 yeast inh: 20µM*; FUS yeast rescue: inconclusive; Abeta rescue: inactive

Results for Cc1ccc(NC(=O)O/N=C/c2ccc(F)cc2)cc1 ?
aSyn rescue: -19%; TDP-43 yeast inh: 6%; FUS yeast rescue: inactive; Abeta rescue: inactive

How did COc1ccc(/C=C/C(=O)OCCNC(=O)c2ccncc2)cc1OC do in these assays?
aSyn rescue: 4%; TDP-43 yeast inh: 13%; FUS yeast rescue: inactive; Abeta rescue: inconclusive

Results for OC[C@@H]1CN(Cc2ccc3c(c2)OCO3)C[C@H](n2cnc3c(NC4CC4)ncnc32)O1 ?
aSyn rescue: 1%; TDP-43 yeast inh: 15%; FUS yeast rescue: inactive; Abeta rescue: inactive

What do the screens show for `Cc1cccc(Cn2cccc2CNS(=O)(=O)c2ccccc2F)c1`?
TDP-43 yeast inh: 20µM*; FUS yeast rescue: inactive; Abeta rescue: inactive

Results for COc1ccccc1-c1cc(C(=O)N2CCN(c3ccccc3OC)CC2)no1 ?
aSyn rescue: 19%; TDP-43 yeast inh: 18µM*; FUS yeast rescue: inactive; Abeta rescue: inactive

What do the screens show for `Cc1ccc(N2C(=O)C(Cl)=C(N3CCOCC3)C2=O)c(C)c1`?
aSyn rescue: -2%; TDP-43 yeast inh: 20µM*; FUS yeast rescue: inactive; Abeta rescue: inactive

How did Cn1nc(C(=O)NCc2cccc(Cl)c2)c2c1-c1ccccc1SC2 do in these assays?
TDP-43 yeast inh: 20µM*; FUS yeast rescue: inactive; Abeta rescue: inactive

Results for O=C(Nc1ccccc1)N1CCCN(c2ccc(C(F)(F)F)cc2[N+](=O)[O-])CC1 ?
aSyn rescue: 14%; TDP-43 yeast inh: 18µM*; FUS yeast rescue: inactive; Abeta rescue: inactive

Results for CCOc1ccc(NC(=O)CSc2oc(-c3ccccc3)nc2S(=O)(=O)c2ccc(Cl)cc2)cc1 ?
TDP-43 yeast inh: 11%; FUS yeast rescue: inactive; Abeta rescue: inactive

What do the screens show for `Cc1cc2c3ccccc3ncn2n1`?
aSyn rescue: 1%; TDP-43 yeast inh: 9%; FUS yeast rescue: inactive; Abeta rescue: inactive

How did CC(C)(C)OC(=O)COc1cc(OCC(=O)OC(C)(C)C)c2c(=O)cc(-c3ccccc3)oc2c1 do in these assays?
aSyn rescue: 0%; TDP-43 yeast inh: 18%; FUS yeast rescue: 32µM*; Abeta rescue: inactive

How did O=C(Nc1ccccc1)O/N=C/c1ccc(F)cc1 do in these assays?
aSyn rescue: -13%; TDP-43 yeast inh: 10µM*; FUS yeast rescue: inactive; Abeta rescue: inactive

How did O=C(COc1ccc(Br)cc1)NCC1COc2ccccc2O1 (stereo not drawn) do in these assays?
aSyn rescue: inconclusive; TDP-43 yeast inh: 25µM*; FUS yeast rescue: inactive; Abeta rescue: inactive

Results for CCCCc1ccc(NC(=O)CN(C)CC(=O)Nc2ccccc2Cl)cc1 ?
aSyn rescue: 27%; TDP-43 yeast inh: 13%; FUS yeast rescue: 35µM*; Abeta rescue: inconclusive

What do the screens show for `O=[N+]([O-])c1cccc(-c2nn(-c3ccccc3)cc2CO)c1`?
aSyn rescue: 5%; TDP-43 yeast inh: 13µM*; FUS yeast rescue: inactive; Abeta rescue: inactive

Results for O=C(N/N=C1/SCC(=O)N1Cc1ccco1)c1ccccc1F ?
aSyn rescue: -4%; TDP-43 yeast inh: 11%; FUS yeast rescue: inactive; Abeta rescue: inactive

What do the screens show for `CC(C)Oc1ccc(/C=C/C(=O)NCC2COc3ccccc3O2)cc1` (stereo not drawn)?
aSyn rescue: 2%; TDP-43 yeast inh: 18µM*; FUS yeast rescue: inactive; Abeta rescue: inconclusive

How did N/C(=N\OC(=O)c1ccccc1Cl)c1ccncc1 do in these assays?
aSyn rescue: 7%; TDP-43 yeast inh: 25µM*; FUS yeast rescue: inactive; Abeta rescue: inactive

How did Cc1nc2c(OCCOc3ccc(F)cc3)cccn2c1N(C)C(=O)CCC1CCCC1 do in these assays?
aSyn rescue: 10%; TDP-43 yeast inh: 35%; FUS yeast rescue: inactive; Abeta rescue: inactive

What do the screens show for `CCc1ccccc1NC(=O)N1CC(C)Sc2ccccc21` (stereo not drawn)?
TDP-43 yeast inh: 29%; FUS yeast rescue: inactive; Abeta rescue: inactive

How did COC(=O)c1cccc(NC(=S)Nc2cc(Cl)ccc2OC)c1 do in these assays?
aSyn rescue: 5%; TDP-43 yeast inh: 22µM*; FUS yeast rescue: inactive; Abeta rescue: inactive

Results for COc1ccc2c(C)cc(=O)oc2c1C ?
aSyn rescue: 2%; TDP-43 yeast inh: 10%; FUS yeast rescue: inactive; Abeta rescue: inactive

What do the screens show for `Cc1nc2ccc(NS(=O)(=O)c3ccc(C)c(C)c3)cc2s1`?
aSyn rescue: 19%; TDP-43 yeast inh: 27%; FUS yeast rescue: inactive; Abeta rescue: inactive

Results for Cc1ccc(Nc2nc(CSc3nnnn3-c3ccccc3)cs2)cc1 ?
aSyn rescue: -8%; TDP-43 yeast inh: 14µM*; FUS yeast rescue: inactive; Abeta rescue: inactive

Results for CC(C)(C)C1CCC(C(=O)OCC(=O)c2ccc[nH]2)CC1 (stereo not drawn) ?
aSyn rescue: 4%; TDP-43 yeast inh: 18µM*; FUS yeast rescue: inactive; Abeta rescue: inactive

How did O=C(NNC(=S)Nc1ccccc1)c1cc(-c2cccnc2)nc2ccccc12 do in these assays?
aSyn rescue: -3%; TDP-43 yeast inh: inconclusive; FUS yeast rescue: inactive; Abeta rescue: inactive

Results for COc1cccc(/C=C/c2nc(C#N)c(N3CCCCC3)o2)c1 ?
TDP-43 yeast inh: 16µM*; FUS yeast rescue: inactive; Abeta rescue: inactive

Results for CC(c1ccccc1)n1c(-c2ccccc2)n[nH]c1=S (stereo not drawn) ?
aSyn rescue: 9%

How did Cc1cc(C)c(C)c(S(=O)(=O)ON2C(=O)c3ccccc3C2=O)c1C do in these assays?
aSyn rescue: 16%; TDP-43 yeast inh: 5.6µM*; Abeta rescue: inactive

Screens from PubChem.
